Screens: PubChem BioAssay, National Center for Advancing Translational Sciences (NCATS)
Shown are actives, neighbours in structure and some others; about 2.9% of the full set was active somewhere.
IP6K1 inhibitor – Primary qHTS assay for small molecule inhibitors of Inositol hexaphosphate kinase 1 (IP6K1) | activity change, % (series mostly up to about 58 µM) | 140,000 tested, 0.81% active | Inositol hexakisphosphate kinase 1 (Homo sapiens), Q92551 | IP6K1 kinase, ADP-Glo luminescence, 2 h; stronger effect = lower value; in the data active = activity change below about -25%; note: % is set by controls: 0 for no effect and ±100 for the full control effect
Target sequence (Q92551 whole entry, looked up): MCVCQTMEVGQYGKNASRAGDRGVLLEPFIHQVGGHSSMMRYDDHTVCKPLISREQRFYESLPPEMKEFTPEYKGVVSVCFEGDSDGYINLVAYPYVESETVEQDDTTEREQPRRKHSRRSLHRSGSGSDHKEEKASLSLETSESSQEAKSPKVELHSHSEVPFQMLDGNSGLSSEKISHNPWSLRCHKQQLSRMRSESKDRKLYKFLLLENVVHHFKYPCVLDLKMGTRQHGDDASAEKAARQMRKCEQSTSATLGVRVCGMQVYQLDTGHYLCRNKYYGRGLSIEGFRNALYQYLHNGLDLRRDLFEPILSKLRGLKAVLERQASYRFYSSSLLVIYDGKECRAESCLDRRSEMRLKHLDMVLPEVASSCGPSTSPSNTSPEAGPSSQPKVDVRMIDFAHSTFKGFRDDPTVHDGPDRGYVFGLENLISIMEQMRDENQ
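ADP-Glo luminescence measures ADP made by human IP6K1 during a 2 h RT reaction with ATP/IP6 (mix at 1.3 mM/130 uM); top library doses 57.5 and 19.1 uM final.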
KDM5B inh – Primary screen for KDM5B Histone Demethylases FDH-coupled qHTS; KDM5B demethylase, FDH-coupled NADH fluorescence (FDH is formaldehyde dehydrogenase); AID 1347165, 2019; 220,000 tested, 2.6% active; Potency, µM (doses to about 57.7 µM), actives largely listed as inhibitors; Lysine-specific demethylase 5B (Homo sapiens), Q9UGL1; note: potency is the fitted concentration of half-maximal effect; 0% is about no effect; nearly all actives have a fitted effect of over 70% in size
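Compound dilutions met 200 nM (final) KDM5BΔAP for 10 min at room temperature before substrate addition. The substrate mix held 12.5 µM H3K4me3 with cofactors 25 µM α-ketoglutarate and 50 µM Fe²⁺. NADH signal gain over 30 min defined activity.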
SNCA viab count – GF-AFC viability counterscreen for inhibitors of alpha-synuclein gene (SNCA) expression. HEK-293-SNCA-luc viability, GF-AFC fluorescence, 24 h. Potency, µM (doses to about 57.1 µM), for the others: top-dose activity change, negative = cytotoxicity, actives largely listed as cytotoxic. 150,000 tested, 0.12% active. AID 1671193, 2021;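 note: potency is the fitted concentration of half-maximal effect; 0% = DMSO-treated cells and -100% = medium-only wells without cells; nearly all actives have a fitted effect of over 30% in size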
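HEK-293-SNCA-luc cells (1500/well) plated 24 h, then exposed 24 h to a dilution series; GF-AFC added 30 min at 37C, fluorescence 405/540 nm; normalised to medium-only and DMSO wells, Hill fit.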
SNCA expr inh – Primary qHTS assay for inhibitors of alpha-synuclein gene (SNCA) expression. HEK-293 SNCA-luciferase knock-in, luminescence, 24 h. Potency, µM (doses to about 57.2 µM), inactives show at the top dose activity change, negative = inhibition, hits mostly inhibitors. 140,000 tested, 0.17% active;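 note: potency is the fitted concentration of half-maximal effect; plate controls were DMSO cells for no effect and cell-free wells for full effect; nearly all actives have a fitted effect of over 45% in size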
IP6K1 conf – Confirmatory qHTS assay for small molecule inhibitors of Inositol hexaphosphate kinase 1 (IP6K1). shares compounds with IP6K1 inhibitor. recombinant IP6K1 kinase, ADP-Glo luminescence, 2 h. Potency, µM (top dose mostly 49 µM), for the others: top-dose activity change, negative = inhibition, most hits filed as inhibitors. 1,200 tested, 13% active. AID 1645852, 2021; note: potency is the fitted concentration of half-maximal effect; % is set by controls: 0 for no effect and ±100 for the full control effect; nearly all actives have a fitted effect of over 65% in size
Active calls of the source: *; ! = repeats disagree; [ ] = another dose, or the depositor's remark. Unless noted, calls come from the whole dose curve; as a rule, active = well fitted curve in the direction sought with a large enough effect; inconclusive = small, poorly fitted or top-dose-only effect, or another doubt; inactive = no such curve, though single readings can be large; an effect the other way counts as inactive or inconclusive.

What do the screens show for `O=C1c2ccccc2C(=O)c2c(Nc3ccc(CCO)cc3)ccc(O)c21`?
KDM5B inh: inactive

What do the screens show for `N#Cc1ccc(-c2cnc3[nH]cc(NC(=O)c4cccnc4)c3c2)cc1`?
IP6K1 inhibitor: -28*; SNCA viab count: -17%; IP6K1 conf: inconclusive

How did COc1ccc2nc3n(c2c1)[C@@H](CNC(=O)c1ccc(F)cc1)COC3 do in these assays?
IP6K1 inhibitor: -26*; KDM5B inh: 35µM*; SNCA viab count: -13%[87.6 µM]; SNCA expr inh: 0%[87.6 µM]; IP6K1 conf: inconclusive

How did O=C(NCCc1cnc[nH]1)c1ccc(-c2ncc3cnc(-c4ccccc4)cn23)cc1 do in these assays?
IP6K1 inhibitor: -2; SNCA viab count: 3%[87.6 µM]; SNCA expr inh: -22%[87.6 µM]

What do the screens show for `Cc1nnsc1C(=O)N[C@H]1CCN2C(=O)N(c3ccc(F)c(Cl)c3)C(=O)[C@@H]2C1`?
IP6K1 inhibitor: 6; KDM5B inh: inactive; SNCA viab count: -3%[87.6 µM]; SNCA expr inh: -12%[87.6 µM]

Results for Cc1ccc(C(=O)Nc2ccc(S(=O)(=O)O)c3cc(S(=O)(=O)O)cc(S(=O)(=O)O)c23)cc1NC(=O)c1cccc(NC(=O)Nc2cccc(C(=O)Nc3cc(C(=O)Nc4ccc(S(=O)(=O)O)c5cc(S(=O)(=O)O)cc(S(=O)(=O)O)c45)ccc3C)c2)c1 ?
IP6K1 inhibitor: -95*; SNCA viab count: inconclusive; SNCA expr inh: 15%; IP6K1 conf: 3.3µM*

How did Cc1ccc(NCc2cccn2-c2nnc(N3CCC(C(=O)NCCc4ccc(Cl)cc4)CC3)s2)cc1 do in these assays?
IP6K1 inhibitor: -25*; KDM5B inh: inactive; SNCA viab count: -8%; SNCA expr inh: inconclusive; IP6K1 conf: 37%

What do the screens show for `CN(C)c1ccc(C(=C2C=CC(=[N+](C)C)C=C2)c2ccccc2)cc1`?
IP6K1 inhibitor: -42*; SNCA viab count: -78%[23.9 µM]; SNCA expr inh: inconclusive; IP6K1 conf: 15µM*

Results for COc1cccc(CNC(=O)c2ccc3nnc(Cc4ccco4)n3c2)c1 ?
IP6K1 inhibitor: -33*; SNCA viab count: 12%[87.6 µM]; SNCA expr inh: 20%[87.6 µM]; IP6K1 conf: inconclusive

What do the screens show for `O=C(Oc1ccccc1F)c1nc(SCc2ccc(F)cc2)ncc1Cl`?
IP6K1 inhibitor: -38*; KDM5B inh: inactive; SNCA viab count: 7%; SNCA expr inh: 19%; IP6K1 conf: -1%

Results for COc1ccc(CN2C(=O)COC[C@@H]2[C@H](O)c2ccc(NC(=O)CC(C)(C)C)cc2)cc1 ?
IP6K1 inhibitor: 5; KDM5B inh: inactive; SNCA viab count: 2%; SNCA expr inh: 13%

Results for O=C(Cc1cccc(F)c1)N1CC(Oc2cccc(-c3nc(-c4ccccc4)no3)c2)C1 ?
IP6K1 inhibitor: 22; SNCA viab count: inconclusive; SNCA expr inh: 20%

How did O=C(c1ccncc1)N1CCC(CCOc2ccccc2)C1 (centres undefined) do in these assays?
IP6K1 inhibitor: 31; KDM5B inh: inactive; SNCA viab count: 3%; SNCA expr inh: -25%

How did CN(C)c1cccc(-c2nc(N3CCOCC3)cc3c2CN(Cc2cnn(C)c2)C3=O)c1 do in these assays?
IP6K1 inhibitor: 10; KDM5B inh: inactive; SNCA viab count: -9%[87.6 µM]; SNCA expr inh: -6%[87.6 µM]

What do the screens show for `CCc1ccccc1N(CC)C(=O)c1cc2c(s1)-c1ccccc1SC2`?
IP6K1 inhibitor: -26*; KDM5B inh: inconclusive; SNCA viab count: 9%; SNCA expr inh: 18%; IP6K1 conf: -6%

What do the screens show for `O=c1cc(-c2ccc(O)cc2)oc2cc(O)cc(O)c12`?
SNCA viab count: -16%; SNCA expr inh: -11%; IP6K1 conf: 1.5µM*

Results for CCC(C(=O)NCc1nnc2cc(-c3nc(C4CC4)no3)ccn12)c1ccccc1 (centres undefined) ?
IP6K1 inhibitor: 11; KDM5B inh: inactive; SNCA viab count: -12%; SNCA expr inh: 0%

What do the screens show for `Nc1ncc(C(=O)N2CCCC3(CCOC3)C2)c(-c2ccccc2)n1` (centres undefined)?
IP6K1 inhibitor: -7; KDM5B inh: inconclusive; SNCA viab count: 2%; SNCA expr inh: -1%

What do the screens show for `O=C1c2cccnc2OC2(CCCC2)CN1Cc1ccc2c(c1)OCO2`?
IP6K1 inhibitor: -12; SNCA viab count: inconclusive; SNCA expr inh: 4%[25.6 µM]

What do the screens show for `CN1CCN(c2cc(=O)c3ccnc(Nc4ccccn4)c3o2)CC1`?
IP6K1 inhibitor: -14; KDM5B inh: inconclusive; SNCA viab count: 3%[87.6 µM]; SNCA expr inh: 21%[87.6 µM]

What do the screens show for `COc1ccc(Cl)cc1NC(=O)Cn1ncc2c3ccccc3n(Cc3ccccc3)c2c1=O`?
IP6K1 inhibitor: -27*; KDM5B inh: inconclusive; SNCA viab count: 2%; SNCA expr inh: 11%; IP6K1 conf: -2%

What do the screens show for `CN(C)[C@H]1CCCCN(C(=O)c2cnc3ccccn3c2=O)C1`?
IP6K1 inhibitor: -34*; KDM5B inh: 32µM*; SNCA viab count: 2%; SNCA expr inh: 19%; IP6K1 conf: 18%

Results for CCOc1nccn2c(-c3ccc(CNc4ccc(OC)nc4)cc3)cnc12 ?
IP6K1 inhibitor: -36*; KDM5B inh: inconclusive; SNCA viab count: -8%[87.6 µM]; SNCA expr inh: -29%[87.6 µM]; IP6K1 conf: inconclusive

What do the screens show for `COc1ccc(OC(=O)c2nc(SCc3ccc(F)cc3)ncc2Cl)cc1`?
IP6K1 inhibitor: -19; KDM5B inh: inactive; SNCA viab count: 3%; SNCA expr inh: -8%

How did COc1cccc(NC(=O)c2cnc(SCC(=O)N3CCCc4ccccc43)n(C)c2=O)c1 do in these assays?
IP6K1 inhibitor: -27*; KDM5B inh: inactive; SNCA viab count: -3%; SNCA expr inh: 9%; IP6K1 conf: -3%

Results for O=C1Nc2ccc(-c3cccc(C(F)(F)F)c3)cc2C(=O)N2CCN(C(=O)c3cccc(F)c3)C[C@H]12 ?
IP6K1 inhibitor: 2; KDM5B inh: inactive; SNCA viab count: 1%; SNCA expr inh: 27%

How did Cc1nn(C(=O)CCC(=O)N2CCC(Cc3nncn3-c3ccccc3)CC2)c2ccccc12 do in these assays?
IP6K1 inhibitor: 6; KDM5B inh: inactive; SNCA viab count: 5%; SNCA expr inh: inconclusive

Results for Cc1ccc(S(=O)(=O)c2[nH]c(-c3ccccc3)nc2SCC(=O)O)cc1 ?
IP6K1 inhibitor: -26*; KDM5B inh: inactive; SNCA viab count: -1%; SNCA expr inh: -29%; IP6K1 conf: -5%

How did CC1(CNC(=O)c2cccs2)CCOCC1 do in these assays?
IP6K1 inhibitor: 2; KDM5B inh: inactive; SNCA viab count: 2%; SNCA expr inh: 8%

Results for Cc1ccc(NC(=O)c2cc(S(=O)(=O)NC3CCCCCC3)ccc2F)cc1F ?
IP6K1 inhibitor: -27*; KDM5B inh: inactive; SNCA viab count: inconclusive; SNCA expr inh: inconclusive; IP6K1 conf: -6%

How did O=C(NC(NC(=O)c1ccccc1)c1ccc(F)cc1)c1ccccc1 do in these assays?
KDM5B inh: inactive
